# About 14,000 (4.5%) of roughly 310,000 compounds showed an effect of 50% or more. Effects have a minus sign here. Shown is part of a subset that was picked to be rich in strong results.
# Target: human ether-à-go-go-related gene (hERG) potassium channel (human, UniProt Q12809)
# Test: primary screen, population patch clamp on CHO cells stably expressing hERG; higher = less effect of the substance
# 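Note: peak tail current of the secondary pulse compared with the same well before compound.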
# Chain of human ether-à-go-go-related gene (hERG) potassium channel (Q12809 whole entry, looked up): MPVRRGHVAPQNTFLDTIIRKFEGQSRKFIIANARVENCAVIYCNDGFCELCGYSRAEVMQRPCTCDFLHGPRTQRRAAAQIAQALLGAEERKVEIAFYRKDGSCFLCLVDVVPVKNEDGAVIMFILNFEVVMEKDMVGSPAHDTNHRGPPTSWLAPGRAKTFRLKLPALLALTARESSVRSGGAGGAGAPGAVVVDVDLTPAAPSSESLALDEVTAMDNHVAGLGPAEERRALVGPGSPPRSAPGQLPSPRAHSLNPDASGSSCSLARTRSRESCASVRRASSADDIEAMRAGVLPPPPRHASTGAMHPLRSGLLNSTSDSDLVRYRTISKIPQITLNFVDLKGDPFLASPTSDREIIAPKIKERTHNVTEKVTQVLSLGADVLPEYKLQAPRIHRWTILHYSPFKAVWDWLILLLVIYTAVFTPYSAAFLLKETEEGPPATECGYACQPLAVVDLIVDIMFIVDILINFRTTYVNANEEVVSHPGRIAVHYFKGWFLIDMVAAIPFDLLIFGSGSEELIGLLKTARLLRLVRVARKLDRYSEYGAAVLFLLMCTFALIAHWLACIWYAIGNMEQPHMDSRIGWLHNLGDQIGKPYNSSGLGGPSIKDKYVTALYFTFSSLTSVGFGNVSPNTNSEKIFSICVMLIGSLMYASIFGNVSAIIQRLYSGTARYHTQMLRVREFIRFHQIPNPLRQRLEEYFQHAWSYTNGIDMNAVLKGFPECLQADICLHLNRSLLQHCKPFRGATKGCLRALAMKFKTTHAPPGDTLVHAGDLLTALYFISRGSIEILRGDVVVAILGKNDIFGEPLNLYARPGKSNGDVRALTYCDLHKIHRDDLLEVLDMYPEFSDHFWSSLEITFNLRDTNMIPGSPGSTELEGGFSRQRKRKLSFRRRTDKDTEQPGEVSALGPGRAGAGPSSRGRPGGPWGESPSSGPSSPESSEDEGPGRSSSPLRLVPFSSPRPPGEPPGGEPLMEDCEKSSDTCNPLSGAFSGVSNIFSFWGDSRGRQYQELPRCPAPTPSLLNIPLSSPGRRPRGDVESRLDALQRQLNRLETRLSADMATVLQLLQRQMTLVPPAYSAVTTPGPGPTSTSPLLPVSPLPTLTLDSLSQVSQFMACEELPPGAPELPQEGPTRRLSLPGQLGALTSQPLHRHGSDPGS
row,SMILES,"hERG current change (%, negative = inhibition) at 10uM"
1,O=C(CN1C(=O)COCC1=O)N1CCOCC1,3.2%
2,Cn1ccnc1SCC(=O)c1cccc(C(F)(F)F)c1,-27.8%
3,CCOC(=O)C1=C(N)Oc2c(oc(CO)cc2=O)C1c1c(F)cccc1Cl (stereo not shown),0.47%
4,Cc1cc(C)nc(SCc2nc3nc(C)cc(C)n3c2Br)n1,-22.6%
5,Cn1c(Cc2ccccc2)nnc1SCc1nc2ccccc2c(=O)[nH]1,-1.69%
6,CCS(=O)(=O)Nc1cccc(-c2ccc3nnc(-c4cccnc4)n3n2)c1,-4.03%
7,CCCCNC(=O)c1sc2ncnc(N3CCc4ccccc4C3)c2c1C,-50.5%
8,CCC1CCC/C1=N\NC(=O)c1ccccc1Cl (stereo not shown),19.2%
9,O=C(C[n+]1cc(-c2ccc(Cl)cc2)n2c1CCCCC2)c1ccccc1.[Br-],-12.5%
10,CC(CNC(=O)c1ccc(Br)o1)NC(=O)c1ccc(Br)o1 (stereo not shown),-0.676%
11,CSCc1ccc(C(=O)N2CCC(CCC(=O)N(C)Cc3ccccc3)CC2)o1,-50.7%
12,COc1cccc(CNCCc2cccc(F)c2)c1OC.O=C(O)C(=O)O,-5.22%
13,Br.CCn1c(=N)n(CC(=O)c2ccc(Cl)c(Cl)c2)c2ccccc21,-51.4%
14,O=C(NCc1ncc(C(F)(F)F)cc1Cl)Nc1ccccc1,3.57%
15,CCCCC(CC)C(=O)Nc1ccccc1C#N (stereo not shown),-4.83%
16,COc1ccc(OCc2cc(C(=O)NCc3nc(C)cs3)no2)c(Cl)c1,-17.2%
17,Cc1cc(NC(=O)COc2ccccc2)n(-c2ccccc2)n1,-22.7%
18,CCOC(=O)/C=C/C(=O)OCc1csc(CC(=O)Nc2ccccc2C)n1,-1.99%
19,COc1cccc(NC(C)=[N+](C)CCNS(=O)(=O)c2ccc(Cl)cc2)c1.[I-],-64.4%
20,CC(C)(C)OC(=O)CNC(=O)c1[nH]cnc1C(=O)Nc1ccc(CNC(=O)OC(C)(C)C)cc1,-0.221%
21,CCOC(=O)c1sc2ncnc(N3CCN(C)CC3)c2c1C,-24.3%
22,CCc1nn(CCCN2CCN(c3cccc(Cl)c3)CC2)c(=O)n1CCOc1ccccc1,-63.2%

row,SMILES,"hERG current change (%, negative = inhibition) at 10uM"
1,Cc1nnc(-c2ccccc2)nc1N1CCOCC1,-10.2%
2,O=C(c1cc(-c2ccccc2)nc2ccccc12)N1CCOCC1,27.6%
3,COc1ccc(CN2C(=O)c3cccnc3C2=O)cc1S(=O)(=O)N(C)Cc1ccco1,-13.3%
4,O=C(NCCN1CCN(c2ccccc2)CC1)Nc1ccc(Cl)cc1,-45.5%
5,O=C(c1ccc(Cl)cc1)C1CCCN(Cc2ccon2)C1 (stereo not shown),-18%
6,CC(=O)Nc1ccc(S(=O)(=O)Nc2c(C)nn(-c3ccccc3)c2C)cc1,-7.68%
7,O=C(OCn1nnc2ccccc2c1=O)C1CCCCC1,5.57%
8,CCOC(=O)c1cn(Cc2ccc(C)cc2)c2cc(F)ccc2c1=O,-10.9%
9,CCS(=O)(=O)NCc1nnc2n1-c1ccc(Cl)cc1C(c1ccccc1)=NC2,12.6%
10,Cc1ccc2nc(NCc3ccc(F)cc3)c3nncn3c2c1,2.23%
11,COc1ccc(C(=O)NCC(C)NC(=O)c2ccc(OC)c(Br)c2)cc1Br (stereo not shown),4.83%
12,CN(C)c1nc2ccccc2c(N)c1-c1ccccc1.O=C(O)C(=O)O,-65.9%
13,NC(N)=N/N=C/c1ccc(N(c2ccccc2)c2ccccc2)cc1.O=[N+]([O-])O,-50.8%
14,Cc1ccc(S(=O)(=O)N(C(=O)c2ccncc2)c2ccc(OC(=O)c3ccncc3)cc2)c(C)c1,-0.914%
15,CCn1nc(C)c(CNCc2cn[nH]c2-c2cc3ccccc3o2)c1C,-19%
16,O=C1CCC(C(=O)N2CCC(CO)(Cc3ccc(Cl)cc3)CC2)=NN1,-32.5%
17,COCCCNc1nc2nonc2nc1N1CCN(C2CCCC2)CC1,-20.2%
18,COc1cc(CC(NC(C)=O)C(=O)NC2CCN(c3c(Cc4ccccc4)c(C)nc4ncnn34)CC2)cc(OC)c1 (stereo not shown),12%
19,COc1ccc(CCNC(=S)Nc2ccc(C)cc2C)cc1,2.89%
20,Cc1cc(C)c(S(=O)(=O)NCCCn2ccnc2)cc1C,4.04%
21,COc1ccccc1Oc1ccc(S(=O)(=O)N2CCCC2)cc1,-77.3%
